Rows were chosen to be rich in hits. Some 1.7% of all compounds tested hit in one or more screens of this group.
Cardio protect: modulators protecting cardiomyocytes from myocardial damage | H9c2 cardiomyocytes, H2O2 injury protection, ATPLite, 2 h | protection from H2O2 cell death, % at 20 µM | actives 0.63% (n = 360,000);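 active means compounds giving at least 50% protection of heart cells from peroxide-induced death in the single-dose screen, raw or plate-pattern-corrected value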;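 further: 0% = DMSO wells with peroxide and 100% = DMSO wells without peroxide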
ARNT TACC3 PPI: ARNT/TACC3 interaction disruption; Q9Y6A5; AlphaScreen His-ARNT PAS-B/GST-TACC3 binding, luminescence; TACC3 fragment carries E629A point mutation; inhibition, % at 9.99 µM; actives 0.66% (n = 390,000);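 active means mean inhibition of replicates at least 50% and at least half of replicates each reaching 50%; inconclusive means half or more replicates reach 50% but mean below 50%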;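 further: 0% = complete ARNT plus TACC3 wells and 100% = ARNT alone without TACC3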
Glyco luc inh: blocks N-linked glycosylation in D54 reporter cells; D54 ERlucT glycosylation luciferase reporter, 24 h; percent of 100 nM tunicamycin response; reporter increase, % at 12.5 µM; actives 0.23% (n = 360,000);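 active means mean luciferase reporter signal, scaled so untreated is 0 and the glycosylation-blocking control 100, at or above a set limit in every replicate; inconclusive means mean reaches the limit but not every replicate does; inactive means mean below the limit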;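 further: luciferase carries N-glycosylation sites so blocking glycosylation raises the light; 0% = median of neutral control wells and 100% = median of 100 nM tunicamycin wells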
Vif inh: blocks HIV Vif function; actives 0.35% (n = 340,000); AID 602346; HEK293T cells, Vif self-association by quenched fluorescence, imaging, 24 h; inhibition, % at 7.49 µM; in the data active means inhibition above about 50%, passing the limit was not always enough; inconclusive means no clear call, values can overlap the other calls; inactive means below about 31%
aDG glyco up: alpha-DG glycosylation activation; Pro5-aDG cells, alpha-DG glycosylation AlphaScreen (IIH6); 0% Pro5, 100% B10-LARGE cell signal; activation, % at 10 µM; actives 0.22% (n = 360,000);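 active means activation of at least 8% versus controls, or a plate z-score of at least 8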;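 further: Pro5 are CHO cells carrying HIG-tagged alpha-DG that lacks glycosylation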
Starred values were filed as active, the others as inactive; ? = inconclusive; · = not tested or not shown.

SMILES	Cardio protect	ARNT TACC3 PPI	Glyco luc inh	Vif inh	aDG glyco up
COc1ccc(S(=O)(=O)Nc2cccc3c2O[C@@H](CN(C)S(=O)(=O)c2ccccc2)[C@H](C)CN([C@@H](C)CO)C3=O)cc1	·	4.3	·	·	·
CCN(CC(=O)Nc1ccccc1C(F)(F)F)C(=O)CCc1nc2ccccc2c(=O)[nH]1	45.5	-12.6	0.4	2.3	-0.2
O=C(N/N=C/c1cc([N+](=O)[O-])ccc1O)C12CC3CC(CC(C3)C1)C2	22.9	-2.6	6.3	-11.7	-0.2
COc1ccc(-c2ccc3n(c2=O)C[C@@H]2[C@@H](CO)[C@H](C(=O)NC4Cc5ccccc5C4)N[C@H]32)cc1	·	-13.4	·	·	·
C[C@@H]1CN([C@@H](C)CO)C(=O)Cc2cc(NC(=O)CCN3CCOCC3)ccc2O[C@@H]1CN(C)Cc1ccncc1	·	8.1	·	·	·
C[C@@H]1CCCCO[C@@H](CN(C)Cc2ccccc2)[C@H](C)CN([C@@H](C)CO)C(=O)c2cc(NC(=O)CCC(F)(F)F)ccc2O1	·	13.2	·	·	·
C[C@@H]1CN([C@H](C)CO)C(=O)c2cccc(NS(=O)(=O)c3cccs3)c2O[C@@H]1CN(C)C(=O)Nc1ccc(F)cc1	·	-3.4	·	·	·
Cc1ncc(CO)c(/C=N/NC(=O)c2ccccc2Br)c1O	17.5	60.8*	2.3	1.3	-0.4
O=C(CSc1nc2ccccc2c(=O)[nH]1)N1CCN(S(=O)(=O)c2ccccc2)CC1	56.4*	-10.2	2.2	·	0.4
OCCNc1nc(Nc2ccccc2OC(F)(F)F)nc(N2CCCC2)n1	-3.9	2.0	5.5	16.8	0.2
COc1ccc(C(=O)N/N=C(\C)c2ccccn2)cc1OC	49.4	67.0*	-19.2	-0.3	-0.3
C[C@H](CO)N1C[C@H](C)[C@H](CN(C)Cc2ccc3c(c2)OCO3)Oc2ncc(C#CCN(C)C)cc2C1=O	·	1.0	·	·	·
COc1ccc2[nH]c(=O)c(CNC3CCCCC3)cc2c1	56.6*	-14.2	-0.5	?	0.5
CC(C)(C)OC(=O)NCCCCCNC(=O)c1[nH]cnc1C(=O)Nc1cc(Br)ccc1F	63.9*	·	-0.8	-33.5	0.8
C[C@H](CO)N1C[C@H](C)[C@H](CN(C)C)Oc2ccc(NC(=O)Nc3ccc(F)cc3)cc2C1=O	·	45.6*	·	·	·
Cc1cc(C)cc(NC(=O)CCc2nc3sc4c(c3c(=O)[nH]2)CCCC4)c1	8.7	·	-4.0	150.7*	-0.5
O=S(=O)(Nc1cc(Sc2ncn[nH]2)c(O)c2ccccc12)c1ccccc1	-16.4	·	13.8	-1.8	-0.4
C[C@@H]1CCCCO[C@@H](CN(C)C(=O)CCC(F)(F)F)[C@H](C)CN([C@@H](C)CO)C(=O)c2cc(NS(=O)(=O)c3ccc(F)cc3)ccc2O1	·	1.0	·	·	·
CCOC(=O)c1cnc(Cc2ccccc2)[nH]c1=O	7.7	-13.9	1.1	-2.3	-0.1
C[C@@H]1CCCCO[C@H](CN(C)C(=O)Nc2ccccc2)[C@H](C)CN([C@H](C)CO)C(=O)c2cc(NC(=O)c3ccccc3)ccc2O1	·	-5.7	·	·	·
Nn1c(SCc2ccc(Br)cc2)nnc1-c1ccccn1	-11.3	44.0	7.9	-1.5	-0.3
O=C(CNc1cccc2ccccc12)N/N=C/C(Br)=C/c1ccccc1	-23.0	5.5	30.8*	19.9	-0.3
Cc1nnc2sc(SCC(=O)N3CCCCC3)nn2c1=O	0.7	-3.4	2.2	·	0.1
C/C(=N\NC(=O)c1ccccc1Cl)c1ccccn1	37.4	67.0*	-17.2	-0.2	-0.3
C[C@H](CO)N1C[C@H](C)[C@@H](CN(C)Cc2ccc(C(=O)O)cc2)Oc2ccc(N(C)C)cc2C1=O	·	-21.2	·	·	·
SMILES	Cardio protect	ARNT TACC3 PPI	Glyco luc inh	Vif inh	aDG glyco up
CC(C)NC(=O)Nc1ccc2c(c1)C(=O)N([C@H](C)CO)C[C@H](C)[C@@H](CN(C)CC1CCCCC1)OCCCC[C@H](C)O2	·	9.4	·	·	·
O=C(Nc1cccc2ccccc12)c1ccc([N+](=O)[O-])o1	-19.0	-9.7	27.5*	-2.5	0.8
O=C(CNc1cccc2ccccc12)N/N=C/c1ccc([N+](=O)[O-])o1	-0.8	-1.9	-7.7	-0.7	8.2*
Cc1[nH]c(C)c(C(=O)/C=C/c2ccc([N+](=O)[O-])cc2)c1C	-7.1	-0.3	42.1*	21.7	-0.4
O=[N+]([O-])c1cc2c(cc1/C=N/n1c(-c3ccccn3)n[nH]c1=S)OCO2	9.5	70.9*	-0.3	1.2	-0.1
C[C@H](CO)N1C[C@H](C)[C@H](CN(C)Cc2ccc(C(F)(F)F)cc2)Oc2c(NC(=O)Nc3cccc4ccccc34)cccc2C1=O	·	15.3	·	·	·
O=C(/C=C/c1ccco1)Nc1ccc(Oc2ccc(Cl)cc2)cc1	-21.1	-4.8	9.8	62.8*	-0.3
C[C@@H]1CN([C@@H](C)CO)C(=O)c2cc(C#CCc3ccccc3)cnc2O[C@H]1CN(C)C(=O)C1CCOCC1	·	-8.1	·	·	·
O=C(NCCN1CCN(c2ccccc2F)CC1)c1ccc2nc3ccccc3c(=O)n2c1	45.8	48.2*	-2.4	-9.1	-0.1
CCCCCCn1cnc2c(c1=O)c1nc3ccccc3nc1n2/N=C/c1ccco1	55.3*	-4.0	3.9	26.0	-0.1
CCOc1ccc(C(c2c(C)[nH][nH]c2=O)c2c(C)[nH][nH]c2=O)cc1OC	0.5	6.1	5.2	-1.7	0.6
COc1ccc(CN(C)C[C@@H]2Oc3ccc(NS(=O)(=O)c4ccc(F)cc4)cc3C(=O)N([C@H](C)CO)C[C@H]2C)cc1	·	-0.5	·	·	·
COc1cccc2cc(-c3nc(-c4cccs4)cs3)c(=O)oc12	87.0*	2.4	-1.0	6.0	-0.7
CN(C)c1ccc(N=c2sc3ccccc3n2C)cc1	-11.2	72.3*	-1.6	2.2	-0.9
Nc1ccc2ccc(O)cc2c1	-15.2	5.9	10.0	-5.0	0.5
Cc1ccc(C(=O)COC(=O)c2cc(=O)[nH]c3ccccc23)cc1C	-19.6	-12.3	2.5	65.5*	0.3
O=C(C[C@@H]1CC[C@H]2[C@@H](COC[C@H](O)CN2C(=O)c2cccnc2)O1)NCc1ccc(-c2ccccc2)cc1	·	8.0	·	·	·
C[C@@H]1CN([C@H](C)CO)C(=O)c2cc(NS(=O)(=O)c3ccccc3)ccc2O[C@@H](C)CCCCO[C@@H]1CN(C)CC1CCCCC1	·	1.5	·	·	·
COc1ccc(C(=O)c2sc(Nc3ccccc3)nc2N)cc1OC	10.5	15.8	33.3*	30.3	0.2
O=C(Nc1ccccc1)c1nc[nH]c1C(=O)NCCCCNC(=O)c1[nH]cnc1C(=O)Nc1ccccc1	80.6*	-23.3	0.7	-4.0	-0.6
CCOC(=O)C1(Cc2cccc(OC)c2)CCN(CCO)CC1	6.1	-2.9	-1.4	66.3*	-0.1
C[C@H]1CN([C@@H](C)CO)C(=O)c2cccc(NS(=O)(=O)c3ccccc3)c2O[C@H]1CN(C)C(=O)Nc1ccc(C(F)(F)F)cc1	·	11.2	·	·	·
O=C(CNc1cccc2ccccc12)N/N=C/c1ccc[nH]1	-2.1	17.4	2.2	-5.5	-0.1
O=C(CSc1nncs1)NCc1ccc(F)cc1	2.3	23.3	1.9	50.9*	0.0
O=C(NC1CCC1)[C@@H]1[C@@H](CO)[C@@H]2Cn3c(ccc(-c4cccc(F)c4)c3=O)[C@H]1N2Cc1cocn1	·	18.8	·	·	·

High-throughput results from PubChem BioAssay.
